For assay [1], the target named is Cytochrome P450 1A2 (Homo sapiens) (UniProt P05177). The experiment in a line: p450-cyp1a2 (AID 410; calls by dose curve; note: potency is the fitted concentration of half-maximal effect). The procedure, abridged: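 O-Demethylation of luciferin 6' methyl ether by human CYP1A2 is monitored as luciferase luminescence. Substrate sits at Km (100uM); enzyme is 20nM. Values are scaled to 57 uM furafylline as maximal inhibition.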
A short description of assay [2]: Stat Signaling Pathway (AID 446; active = well fitted curve in either direction with a large enough effect, not every such curve was filed as active;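 note: ME-180 cervical cancer cells given 40 pM IL-6 alongside compound; SIE-controlled beta-lactamase reporter measured as 460/530 nm FRET emission ratio; % is set by controls: 0 for no effect and ±100 for the full control effect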). The method in brief:
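FRET read-out (405 nm excitation, 460/530 nm emission) of a beta-lactamase reporter under a STAT-inducible element in ME-180 cervical carcinoma cells. Cells with compound receive 40 pM IL-6 for 5 h. Values are normalised to AC90 stimulation and AC90 JAK-inhibitor controls.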

The target of assay [3] is Glucocorticoid receptor (Homo sapiens) (UniProt P04150). Kind of assay: GR-GFP Redistribution (AID 450;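 active = compounds whose dose series gives a full or clear partial fitted curve of increased nuclear translocation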; note: potency is the fitted concentration of half-maximal effect). The following applies: U2OS GR-GFP nuclear translocation, laser cytometry, 2 h.
Assay [4] shares this target. Kind of assay: GR-EFC Redistribution (AID 451; calls by dose curve; note: potency is the fitted concentration of half-maximal effect). The following applies: CHO-K1 GR-EFC translocation, beta-gal luminescence, 2 h. The procedure, abridged: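 CHO-K1 cells stably expressing nuclear-localized β-gal enzyme acceptor and GR fused C-terminally to the enzyme donor fragment; ligand-driven nuclear translocation restores β-gal by complementation. Compounds titrated up to 46 uM final, 2 h at 37 °C; luminescence read.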

The target in assay [5] is 3',5'-cyclic-AMP phosphodiesterase 4B (Homo sapiens) (UniProt Q07343). Kind of assay: qHTS Assay for Inhibitors of PDE-IV (AID 607; active = well fitted activation curve with a large enough effect in the main read-out, with a control signal flat, not every such curve was filed as active; note: % of control where 0% means no effect). The method in brief: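 Cell-based read-out of cAMP via a modified cyclic nucleotide-gated channel and membrane potential dye (535/590 nm) in HEK293 cells expressing PDE4 endogenously. Compounds tested up to 22.9 uM final; 100 uM RO 20-1724 reference.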
(In general: Quantitative high-throughput screening tests each substance at several concentrations.)

Assay [6] has as its target Guanine nucleotide-binding protein G(i) subunit alpha-1 (Homo sapiens) (UniProt P63096). Kind of assay: qHTS Assay for Inhibitors of RGS12 GoLoco Motif Activity (Green Fluorophore) (AID 879).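 Note: 0% = labeled peptide with Gαi1 and full inhibition = labeled peptide alone without protein; negative values mean loss of peptide binding seen as reduced polarization.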 The method in brief: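 A drop in FITC polarization marked displacement of the FITC-tagged RGS12 GoLoco peptide (10 nM) from Gαi1 (50 nM). Compounds were incubated 10 min at room temperature in Tris pH 7.5 buffer containing 150 mM NaCl, 0.1 mM GDP and 0.05% NP40; unlabeled peptide titration served as control.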

The target in assay [7] is Cytochrome P450 3A4 (Homo sapiens) (UniProt P08684). Kind of assay: qHTS Assay for Activators of Cytochrome P450 3A4 (AID 885). Note: nearly all actives have a fitted effect of over 65% in size. The procedure, abridged:
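Luminescent readout of luciferin formed from 25 uM Luciferin-PPXE (KM level) by 20 nM CYP3A4 in 200 mM KPO4, with 60 min NADPH-driven reaction at room temperature after 10 min compound exposure. Ketoconazole (57 uM) defined 100% inhibition.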

Assay [8] in a line: qHTS Assay for Identification of Small Molecule Antagonists for Thrombopoietin (TPO) Signaling Pathway (AID 918). Note: potency is the fitted concentration of half-maximal effect; nearly all actives have a fitted effect of over 60% in size. The following applies: TPO-dependent cell signaling reporter, antagonist mode. The method in brief: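 Inhibitors of TPO signaling are sought by stimulating IL-3-starved murine Ba/F3 cells (human TPO receptor, Glycoprotein IIb-driven luciferase) with TPO at its EC50 of 26 pM alongside compound. After 24 hrs at 37 C, reporter luminescence is measured.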

Assay [9] addresses Pyruvate kinase (Leishmania mexicana) (UniProt Q27686). Kind of assay: qHTS Validation Assay for Inhibitors of Leishmania Mexicana Pyruvate Kinase (AID 945).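 Note: 0% = DMSO only neutral control wells.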 The procedure, abridged: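 Compounds are tested as eight-point concentration series. Reactions contain 0.2 nM LmPYK E451W, 0.5 mM PEP, 0.1 mM ADP, 7 mM MgCl2 and 50 mM KCl at pH 7.2, run 1 h at room temperature, then read by PKLight luminescence.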

Assay [10] deals with Pyruvate kinase PKM (Homo sapiens) (UniProt P14618). The experiment in a line: qHTS Assay for Activators of Human Muscle Pyruvate Kinase (AID 954; active = well fitted curve in the direction sought with a large enough effect, not every such curve was filed as active;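 note: 0% = uninhibited enzyme and -100% = no enzyme or full thiadiazolimine inhibition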). The method in brief:
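ATP production by PKM2 detected via luciferase luminescence after 1 h room-temperature reaction (0.1 nM enzyme, PEP at Km 0.5 mM, ADP 0.1 mM, pH 7.2 imidazole buffer). Inhibition scaled to no-enzyme control; activation referenced to 0.3 nM enzyme wells.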

In assay [11] the target is Alpha-galactosidase A (Homo sapiens) (UniProt P06280). Kind of assay: Counterscreen for Glucocerebrosidase Inhibitors: qHTS Assay for Human alpha-Galactosidase at pH 4.5 (AID 992). Note: 0% is about no effect. The method in brief:
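Fluorogenic 1536-well qHTS at pH 4.5 (citrate, Tween-20): 2 nM enzyme, 80 uM 4-MU-alpha-galactoside, 20 min room temperature, NaOH/glycine stop. Titration 0.7 nM to 77 uM, data normalized to no-enzyme and full-activity controls, Hill-fitted AC50.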
(A counterscreen serves to expose hits that act by an unwanted route or on another target.)

For assay [12], the target named is alpha-glucosidase (Oryza sativa, rice) (UniProt Q653V4). The experiment in a line: Counterscreen for Glucocerebrosidase Inhibitors: qHTS Assay for Rice alpha-Glucosidase at pH 5.0 (AID 997).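 Note: 0% = full activity with enzyme and -100% = basal without enzyme.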 The method in brief:
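Endpoint fluorogenic assay at pH 5.0: compounds (0.7 nM to 77 uM) titrated against 4 nM rice enzyme and 400 uM 4-MU-alpha-glucoside for 20 min at room temperature; NaOH/glycine stop, read ex 365/em 440 nm, Hill-fitted AC50.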

In assay [13] the target is DNA repair nuclease/redox regulator APEX1 (Homo sapiens) (UniProt P27695). The experiment in a line: qHTS Validation Assay for Inhibitors of the Human Apurinic/apyrimidinic Endonuclease 1 (APE1) (AID 1705;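 note: TAMRA fluorescence gain over two minutes as APE1 cuts a quenched THF abasic duplex; series mostly up to about 57 µM; % is set by controls: 0 for no effect and ±100 for the full control effect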). The procedure, abridged: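 Substrate: 50 nM final fluorophore/quencher THF-abasic duplex. Enzyme preincubated with compounds 15 min, RT. Progress derived from fluorescence difference, third minus first kinetic read.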

A short description of assay [14]: Counterscreen for APE1 Inhibitors: Fluorescent Dye Displacement Validation Assay (AID 1707).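 Note: plate controls were ThO with dsDNA and no compound for no effect and ThO without dsDNA for full effect.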 The procedure, abridged:
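Counterscreen flags promiscuous DNA binders: compounds displacing ThO from duplex DNA (abasic THF site, 50 nM) reduce 540 nm emission (480 nm excitation). ThO 250 nM final; Tris-HCl pH 7.5 with NaCl, MgCl2 and Tween-20.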

Assay [15] is described as follows: qHTS for differential inhibitors of proliferation of Plasmodium falciparum line 7G8 (AID 1815).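 Note: potency is the fitted concentration of half-maximal effect; parasite growth measured after three days of incubation.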
Assay [16] can be described thus: qHTS for differential inhibitors of proliferation of Plasmodium falciparum line GB4 (AID 1816).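 Note: potency is the fitted concentration of half-maximal effect; parasite growth measured after 72 h incubation.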 The following applies: Potency: Plasmodium falciparum GB4 proliferation inhibition.
The nature of assay [17]: qHTS for differential inhibitors of proliferation of Plasmodium falciparum line D10 (AID 1877).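 Note: potency is the fitted concentration of half-maximal effect; parasites grown with compound for 72 h before DNA staining.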
Assay [18] is described as follows: qHTS for differential inhibitors of proliferation of Plasmodium falciparum line W2 (AID 1883).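 Note: potency is the fitted concentration of half-maximal effect; parasites grown with compound for 72 h before lysis and staining.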 The following applies: Potency: Plasmodium falciparum W2 proliferation inhibition.
Assay [19] in a line: qHTS for differential inhibitors of proliferation of Plasmodium falciparum line HB3 (AID 1886).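 Note: potency is the fitted concentration of half-maximal effect; parasites grown with compound for 72 h before SYBR Green readout.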 The following applies: Potency: Plasmodium falciparum HB3 proliferation inhibition.
For assay [20], the target named is ATP-dependent DNA helicase Q1 (Homo sapiens) (UniProt P46063). Kind of assay: qHTS Validation Assay for Inhibitors of RecQ-Like Dna Helicase 1 (RECQ1) (AID 2353).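 Note: plate controls were DMSO vehicle for no effect and enzyme-free control for full effect.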 The method in brief:
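RECQ1T1 50 nM; forked duplex (20 bp + 30-nt ss tails) 200 nM, ATP 2 mM final; pH 8.0, 2 mM MgCl2, 2.5 ug/ml poly(dI-dC); 15 min compound preincubation; discontinuous kinetic read over 2 h at RT.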

Assay [21] has as its target M-phase phosphoprotein 8 (Homo sapiens) (UniProt Q99549). The experiment in a line: qHTS Validation Assay for Inhibitors for MPP8 Chromodomain Interactions with Methylated Histone Tails (AID 488949).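 Note: AlphaScreen signal from MPP8 chromodomain bound to biotinylated H3K9me3 peptide; top concentration of the series differs between compounds; % is set by controls: 0 for no effect and ±100 for the full control effect; nearly all actives have a fitted effect of over 55% in size.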 The procedure, abridged: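 Chemiluminescent proximity assay: histidine-tag capture via nickel acceptor beads, biotin peptide via streptavidin donor beads. Protein and peptide each at 50 nM, pH 7.4, with 30 min incubations at room temperature for complex formation, compound exposure and bead binding.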

The target in assay [22] is Transient receptor potential cation channel subfamily V member 1 (Homo sapiens) (UniProt Q8NER1). The experiment in a line: HTS Assay for Compounds that Act as Enhancers of the Vanilloid Receptor 1 (AID 488979). Note: 0% is about no effect. The method in brief: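 TRPV1-expressing cells loaded with Fluo-8 calcium dye; compounds added and calcium influx read kinetically for 3 min (agonist phase), then capsaicin at EC20 added and read 2 min more for enhancement. Fluorescence ex 480/em 520 nm.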

Assay [23] has as its target Thyrotropin-releasing hormone receptor (Homo sapiens) (UniProt P34981). Kind of assay: qHTS for Small Molecule Agonists and Allosteric Enhancers of Human TRH Receptor: Validation Screen for Agonists (AID 493127;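 active = calcium activation more than 3 SD above the typical response in the agonist read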;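 note: intracellular calcium rise by fluo-8 fluorescence before TRH EC20 addition; 0% is about no effect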). The note with it: TRH receptor agonist cell assay; at 2 µM; stronger effect = higher value. The method in brief:
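Compounds are added by online pintool to dye-loaded TRHR cells while fluorescence is recorded every second. A rise in calcium signal during the agonist read marks activation; a later 10 nM TRH addition (EC20) serves the separate enhancer mode.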

For assay [24], the target named is Galactokinase (Homo sapiens) (UniProt P51570). The experiment in a line: qHTS Validation Assay for Inhibitors of Human Galactokinase (GALK) (AID 493189). Note: 0% is about no effect. The method in brief: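 Enzyme activity is inferred from ATP consumption: human GALK phosphorylates galactose (100 uM) using 35 uM ATP for 1 h at room temperature, and luciferase-based Kinase-Glo Plus reports unconsumed ATP.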

The target of assay [25] is Voltage-gated inwardly rectifying potassium channel KCNH2 (Homo sapiens) (UniProt Q12809). The experiment in a line: qHTS Assay for Small Molecule Inhibitors of the Human hERG Channel Activity (AID 588834).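 Note: potency is the fitted concentration of half-maximal effect; lower thallium flux fluorescence means stronger hERG block; nearly all actives have a fitted effect of over 50% in size.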 The procedure, abridged:
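Homogeneous FluxOR thallium flux assay using hERG-expressing U2OS cells (BacMam). Compound treatment about 10 minutes preceded stimulation; reduced fluorescence taken as channel block.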

For assay [26], the target named is Endonuclease 4 (Escherichia coli (strain K12)) (UniProt P0A6C1). The experiment in a line: Counterscreen for APE1 Inhibitors: qHTS Validation Assay for Inhibitors of Endonuclease IV (AID 1708). Note: % is set by controls: 0 for no effect and ±100 for the full control effect. The procedure, abridged: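 Enzyme (2 nM) + compound, 15 min RT; add 50 nM TAMRA/BHQ-2 THF-site dsDNA; kinetic read ex525/em598, 3 reads/60 s; activity = read 3 − read 1. Buffer Tris pH 7.5, 50 mM NaCl, 2 mM MgCl2, DTT, Tween-20.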

A short description of assay [27]: qHTS for differential inhibitors of proliferation of Plasmodium falciparum line Dd2 (AID 1882).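 Note: series mostly up to about 29 µM; plate controls were DMSO vehicle for no effect and 0.29 µM artemisinin for full effect; nearly all actives have a fitted effect of over 65% in size.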 The note with it: Potency: Plasmodium falciparum Dd2 proliferation inhibition. The method in brief: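 SYBR Green DNA fluorescence (ex 485, em 535 nm) after overnight lysis quantifies parasite growth; compound exposure lasted 72 h at 37 C on infected red cells at 2.5% hematocrit, 0.3% parasitemia (final). Artemisinin 0.29 uM and vehicle wells define normalization.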

Assay [28] in a line: Validation screen for small molecules that induce DNA re-replication in SW480 colon adenocarcinoma cells (AID 504364). Note: 0% is about no effect. The method in brief: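 Image-based qHTS: compounds were incubated with SW480 cells for 48 hr, nuclei stained with Hoechst, and per-nucleus fluorescence intensity scanned to flag cells with excess DNA content.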
Assay [29] has as its target Rap guanine nucleotide exchange factor 3 (Homo sapiens) (UniProt O95398). Kind of assay: Counterscreen qHTS for antagonist of cAMP-regulated guanine nucleotide exchange factor 3 (EPAC1) (AID 1645888).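 Note: fluorescence loss as bound BODIPY-GDP is released from Rap1B; % of control where 0% means no effect.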 The procedure, abridged:
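Measured: fluorescence of BODIPY-GDP bound to Rap1B, which falls as exchange proceeds. Conditions include 50 uM competing GDP, 5 and 30 min reads, and a later cAMP challenge for antagonist detection.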

Unmarked numbers belong to inactive results. Records with an inconclusive call do not appear. Activity calls are given as the source filed them. Unless noted, calls come from the whole dose curve; as a rule, active = well fitted curve in the direction sought with a large enough effect; inconclusive = small, poorly fitted or top-dose-only effect, or another doubt; inactive = no such curve, though single readings can be large; an effect the other way counts as inactive or inconclusive. A value given as a limit tells only on which side of the number the result lay.

Glucocorticoid receptor (Homo sapiens), sequence (P04150 whole entry, looked up, the tested form may be a part): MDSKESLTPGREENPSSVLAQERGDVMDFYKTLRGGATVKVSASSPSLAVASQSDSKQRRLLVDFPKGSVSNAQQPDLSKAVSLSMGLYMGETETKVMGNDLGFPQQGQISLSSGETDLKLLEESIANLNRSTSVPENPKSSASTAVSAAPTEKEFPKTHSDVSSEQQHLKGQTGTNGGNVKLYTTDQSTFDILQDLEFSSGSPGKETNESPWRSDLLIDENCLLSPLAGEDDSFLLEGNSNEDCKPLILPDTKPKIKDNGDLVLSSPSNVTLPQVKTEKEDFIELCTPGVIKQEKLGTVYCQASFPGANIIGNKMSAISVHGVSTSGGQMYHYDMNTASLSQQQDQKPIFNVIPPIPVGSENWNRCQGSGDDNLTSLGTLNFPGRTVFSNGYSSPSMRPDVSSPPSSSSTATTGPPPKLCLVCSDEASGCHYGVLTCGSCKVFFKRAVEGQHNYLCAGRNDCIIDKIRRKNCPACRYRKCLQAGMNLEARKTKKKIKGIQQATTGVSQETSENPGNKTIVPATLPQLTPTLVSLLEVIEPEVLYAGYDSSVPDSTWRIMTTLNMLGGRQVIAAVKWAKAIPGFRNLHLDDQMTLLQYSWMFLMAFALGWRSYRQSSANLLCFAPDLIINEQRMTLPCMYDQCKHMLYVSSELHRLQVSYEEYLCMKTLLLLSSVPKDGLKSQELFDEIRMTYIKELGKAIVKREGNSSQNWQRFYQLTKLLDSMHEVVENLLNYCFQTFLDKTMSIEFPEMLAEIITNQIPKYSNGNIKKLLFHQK
Transient receptor potential cation channel subfamily V member 1 (Homo sapiens), sequence (Q8NER1 whole entry, looked up): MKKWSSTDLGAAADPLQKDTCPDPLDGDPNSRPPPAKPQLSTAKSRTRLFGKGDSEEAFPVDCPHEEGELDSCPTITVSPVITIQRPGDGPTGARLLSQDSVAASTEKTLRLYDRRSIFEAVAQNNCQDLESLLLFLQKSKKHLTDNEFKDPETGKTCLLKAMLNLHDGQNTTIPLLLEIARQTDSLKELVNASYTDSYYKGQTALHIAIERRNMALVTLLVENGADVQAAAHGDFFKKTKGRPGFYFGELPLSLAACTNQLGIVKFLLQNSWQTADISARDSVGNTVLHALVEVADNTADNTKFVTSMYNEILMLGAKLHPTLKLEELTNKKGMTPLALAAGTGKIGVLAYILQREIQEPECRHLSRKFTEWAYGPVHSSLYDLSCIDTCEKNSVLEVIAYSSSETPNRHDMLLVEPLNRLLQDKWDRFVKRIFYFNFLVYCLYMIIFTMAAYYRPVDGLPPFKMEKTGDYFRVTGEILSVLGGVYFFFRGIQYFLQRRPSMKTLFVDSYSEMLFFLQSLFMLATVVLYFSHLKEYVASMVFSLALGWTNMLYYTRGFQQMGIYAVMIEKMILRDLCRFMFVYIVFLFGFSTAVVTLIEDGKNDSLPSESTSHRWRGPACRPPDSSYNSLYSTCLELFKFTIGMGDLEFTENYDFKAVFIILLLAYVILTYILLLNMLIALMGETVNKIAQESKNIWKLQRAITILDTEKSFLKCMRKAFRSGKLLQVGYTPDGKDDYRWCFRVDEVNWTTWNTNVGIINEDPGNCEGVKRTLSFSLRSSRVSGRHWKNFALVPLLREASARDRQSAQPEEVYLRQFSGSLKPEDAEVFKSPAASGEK
M-phase phosphoprotein 8 (Homo sapiens), sequence (Q99549 whole entry, looked up): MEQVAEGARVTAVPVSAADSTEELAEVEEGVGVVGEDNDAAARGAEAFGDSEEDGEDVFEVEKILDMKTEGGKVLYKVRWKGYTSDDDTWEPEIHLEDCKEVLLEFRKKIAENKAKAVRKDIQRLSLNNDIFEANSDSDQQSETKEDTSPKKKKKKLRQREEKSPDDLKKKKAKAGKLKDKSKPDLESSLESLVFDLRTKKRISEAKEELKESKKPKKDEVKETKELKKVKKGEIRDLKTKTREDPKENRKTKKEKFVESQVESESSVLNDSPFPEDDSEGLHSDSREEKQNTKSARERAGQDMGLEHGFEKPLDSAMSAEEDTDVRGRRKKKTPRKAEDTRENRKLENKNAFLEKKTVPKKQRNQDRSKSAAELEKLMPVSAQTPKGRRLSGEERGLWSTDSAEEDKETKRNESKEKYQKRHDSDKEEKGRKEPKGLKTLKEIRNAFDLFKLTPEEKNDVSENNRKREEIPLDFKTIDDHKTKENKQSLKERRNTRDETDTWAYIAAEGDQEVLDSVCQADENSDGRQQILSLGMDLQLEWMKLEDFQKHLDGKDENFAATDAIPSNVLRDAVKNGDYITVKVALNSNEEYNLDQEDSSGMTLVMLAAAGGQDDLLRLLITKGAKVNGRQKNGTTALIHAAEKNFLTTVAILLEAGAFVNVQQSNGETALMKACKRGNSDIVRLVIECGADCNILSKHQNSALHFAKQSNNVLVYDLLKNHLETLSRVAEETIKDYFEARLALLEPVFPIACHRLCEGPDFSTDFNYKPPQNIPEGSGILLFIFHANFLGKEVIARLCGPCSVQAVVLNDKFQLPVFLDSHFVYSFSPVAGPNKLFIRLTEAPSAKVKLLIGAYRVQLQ
Thyrotropin-releasing hormone receptor (Homo sapiens), sequence (P34981 whole entry, looked up): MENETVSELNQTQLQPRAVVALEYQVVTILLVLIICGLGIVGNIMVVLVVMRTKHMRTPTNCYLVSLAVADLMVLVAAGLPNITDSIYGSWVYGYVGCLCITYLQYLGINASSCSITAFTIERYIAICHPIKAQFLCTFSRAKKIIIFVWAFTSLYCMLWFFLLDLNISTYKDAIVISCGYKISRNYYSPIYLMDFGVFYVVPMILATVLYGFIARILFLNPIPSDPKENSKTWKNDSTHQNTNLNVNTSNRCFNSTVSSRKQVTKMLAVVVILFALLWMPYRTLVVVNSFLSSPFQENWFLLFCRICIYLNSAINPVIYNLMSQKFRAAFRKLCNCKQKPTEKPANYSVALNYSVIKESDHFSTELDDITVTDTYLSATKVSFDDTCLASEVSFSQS
Galactokinase (Homo sapiens), sequence (P51570 whole entry, looked up): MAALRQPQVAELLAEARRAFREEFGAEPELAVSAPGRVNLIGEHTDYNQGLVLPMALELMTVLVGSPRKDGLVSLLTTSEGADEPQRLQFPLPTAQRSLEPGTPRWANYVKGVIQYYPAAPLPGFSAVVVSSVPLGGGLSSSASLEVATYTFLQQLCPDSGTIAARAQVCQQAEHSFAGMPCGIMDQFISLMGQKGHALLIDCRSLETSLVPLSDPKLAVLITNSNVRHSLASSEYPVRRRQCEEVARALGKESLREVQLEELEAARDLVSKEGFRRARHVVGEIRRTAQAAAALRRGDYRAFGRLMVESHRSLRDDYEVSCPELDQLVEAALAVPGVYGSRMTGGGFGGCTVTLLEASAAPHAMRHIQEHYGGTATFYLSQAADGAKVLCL
DNA repair nuclease/redox regulator APEX1 (Homo sapiens), sequence (P27695 whole entry, looked up): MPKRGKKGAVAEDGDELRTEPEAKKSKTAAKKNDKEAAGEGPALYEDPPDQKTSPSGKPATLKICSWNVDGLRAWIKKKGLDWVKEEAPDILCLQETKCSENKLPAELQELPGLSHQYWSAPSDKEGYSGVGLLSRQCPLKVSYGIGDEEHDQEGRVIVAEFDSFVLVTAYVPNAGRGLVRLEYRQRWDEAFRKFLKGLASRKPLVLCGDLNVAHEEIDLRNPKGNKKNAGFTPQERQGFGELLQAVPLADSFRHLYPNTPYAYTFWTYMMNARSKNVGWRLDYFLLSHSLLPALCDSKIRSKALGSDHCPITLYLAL
ATP-dependent DNA helicase Q1 (Homo sapiens), sequence (P46063 whole entry, looked up): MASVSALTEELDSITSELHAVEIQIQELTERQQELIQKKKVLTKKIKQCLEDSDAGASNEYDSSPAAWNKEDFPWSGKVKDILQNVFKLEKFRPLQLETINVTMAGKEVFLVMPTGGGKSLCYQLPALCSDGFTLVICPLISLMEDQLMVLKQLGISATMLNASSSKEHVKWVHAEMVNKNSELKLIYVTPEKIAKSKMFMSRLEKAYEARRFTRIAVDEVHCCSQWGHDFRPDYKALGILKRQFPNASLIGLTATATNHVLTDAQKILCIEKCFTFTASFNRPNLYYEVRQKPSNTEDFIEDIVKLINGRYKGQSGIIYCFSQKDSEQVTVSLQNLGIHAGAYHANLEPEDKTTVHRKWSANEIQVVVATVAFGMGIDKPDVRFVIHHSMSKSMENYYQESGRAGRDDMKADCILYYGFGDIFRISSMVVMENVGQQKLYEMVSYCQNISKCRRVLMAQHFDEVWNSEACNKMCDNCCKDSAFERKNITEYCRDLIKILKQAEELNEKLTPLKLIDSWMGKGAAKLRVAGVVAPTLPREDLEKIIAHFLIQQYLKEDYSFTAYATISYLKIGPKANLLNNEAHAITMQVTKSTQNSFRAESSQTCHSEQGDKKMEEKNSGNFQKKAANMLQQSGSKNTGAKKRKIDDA
Cytochrome P450 1A2 (Homo sapiens), sequence (P05177 whole entry, looked up): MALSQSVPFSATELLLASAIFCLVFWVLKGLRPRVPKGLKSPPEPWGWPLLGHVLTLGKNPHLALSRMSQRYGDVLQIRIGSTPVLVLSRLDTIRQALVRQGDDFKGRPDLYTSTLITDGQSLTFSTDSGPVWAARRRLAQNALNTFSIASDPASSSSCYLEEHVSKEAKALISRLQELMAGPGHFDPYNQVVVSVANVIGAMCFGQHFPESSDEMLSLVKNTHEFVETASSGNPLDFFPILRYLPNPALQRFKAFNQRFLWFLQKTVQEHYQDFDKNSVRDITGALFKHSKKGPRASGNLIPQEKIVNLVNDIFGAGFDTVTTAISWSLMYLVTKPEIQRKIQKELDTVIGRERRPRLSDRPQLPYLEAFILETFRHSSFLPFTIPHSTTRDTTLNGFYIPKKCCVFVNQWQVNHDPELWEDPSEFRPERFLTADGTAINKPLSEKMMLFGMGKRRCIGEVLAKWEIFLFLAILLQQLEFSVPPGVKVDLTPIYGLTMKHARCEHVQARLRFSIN

For `N#Cc1c(-c2ccccc2)no[n+]1[O-]`, the Potency was 0.398 µM (active) in [1]; greater than 46 µM in assay [3]; greater than 46 µM in assay [4]; 3.98 µM (active) in [8]; 10 µM (active) in [15]; 12.6 µM (active) in [16]. In addition, the Potency in assay [17] is 14.1 µM (active); in [18], 10 µM (active); in assay [19], 11.2 µM (active); in assay [25] it was 5.01 µM (active). Moreover, the outcome in assay [2], in [7], in assay [9], in assay [10], in assay [11] and in [12] was inactive. The outcome in assay [14], in [20], in [22] and in assay [24] was inactive. The Potency entry in assay [5], in assay [6], in assay [13] and in assay [21] was “inactive” throughout. The activation in assay [23] is 0.688%.
Regarding `C#C[C@]1(O)CC[C@H]2C3CCC4=Cc5oncc5CC4(C)C3CCC21C` (stereo partly drawn), the Potency entry in [13], in [26], in assay [27], in [21] and in assay [28] was “inactive” in each case. Besides, the outcome in assay [14], in [20], in [22] and in assay [24] was inactive. Moreover, the Potency in assay [15] and in assay [18] was 8.91 µM (active) each time. Further, in assay [23], the activation is 1.44%.
As for `O=C1OC(c2ccccc2)(c2ccc(O)cc2)c2ccccc21` (stereo not drawn), the activity change, negative = inhibition in [29] was -9.22% [at 30.8 µM].

The record behind these values is PubChem BioAssay (NCATS).
